The full list was thinned out, with hits kept by preference.
Tg IFNy HTS = T. gondii growth inhibition under IFN-gamma. Toxoplasma gondii growth in IFN-gamma-treated host cells; stronger effect = lower value. activity change, negative = inhibition, % (concentration not given with the values). actives 3.8% (n = 69,000). AID 1259416; in the data active = activity change below about -70%, passing the limit was not always enough;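 also: host cells are HeLa cells infected with Toxoplasma gondii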
Active calls of the source: *; i = inactive.

SMILES | Tg IFNy HTS
Cc1cc(=O)[nH]n(-c2ccccc2)c1=O | -48.8
Cc1ccc(CN2CCC3(CC2)CC(NS(C)(=O)=O)CCO3)s1 (stereo not drawn) | 0.3
CCC(CC)n1ncc(C)c1NC(=O)COc1cccnc1 | -42.8
Cc1ccc(-n2cc(CN3CCCC(Cn4ccnc4C)C3)cn2)cc1C (stereo not drawn) | -38.7
Cc1ccc(Nc2nc(C(=O)NCCc3cnc[nH]3)nc3ccccc23)cc1 | 101.7
CC1c2ncc(CNC(=O)C3CC3)n2CCN1Cc1ccsc1 (stereo not drawn) | 4.0
CCn1c(C)nc2cc(NC(=O)c3cnc4sccn4c3=O)ccc21 | 213.8
O=C(NCc1cc(F)cc(F)c1)c1c(O)c2cccnc2n(-c2ccccc2)c1=O | -91.0*
CCOC(=O)c1ccc(NC(=O)NCC(c2cccnc2)c2cn(C)c3ccccc23)cc1 (stereo not drawn) | i
C=CC(=O)Nc1cccc(OC)c1 | 16.9
CC(C)n1c(C(=O)Nc2cccc(F)c2)nc2c1CCN(Cc1ccccc1)C2 | -29.6
COc1ccc(-c2nc(CNS(=O)(=O)c3ccc(F)cc3)c(C)o2)cc1 | 32.6
CNC(=O)c1ccc(C2CCCN2S(=O)(=O)c2ccc(CC(=O)N(C)C)cc2)nc1C (stereo not drawn) | 6.4
C=CCN(Cc1ccccn1)Cc1cn[nH]c1-c1ccc(F)cc1 | 7.7
COc1cccc(-c2ccc([C@@H]3[C@@H](CO)N4C(=O)CN(C(=O)c5cccnc5)C[C@@H]34)cc2)c1 | -9.5
O=C(O)C[C@H]1CC[C@H]2[C@@H](COC[C@H](O)CN2S(=O)(=O)c2ccc(Oc3ccccc3)cc2)O1 | -16.9
Cn1ccnc1-c1nccn1CC1CCN(Cc2ccccc2)CC1 | -8.4
O=C(NCc1ccc(N2CCOCC2)cc1)c1csc(-c2ccc(N3CCCC3)nc2)n1 | 84.3
CN1CCOCCOCCOCCN(C)C1=S | -6.8
COc1ccc(N2C(=O)CC(N3CCN(c4nc5ccccc5s4)CC3)C2=O)cc1 (stereo not drawn) | 14.8
CCn1ccnc1-c1c(-c2ccccc2)ncn1CCN1CCOC1=O | 3.9
CC(C)CCN1C2(CCN(Cc3nccs3)C2)c2ccccc2S1(=O)=O (stereo not drawn) | -95.9*
CC1N=C2c3ccccc3N=C(SCc3ccc(C(C)(C)C)cc3)N2C1=O (stereo not drawn) | -2.3
NC1=Nc2ccc(Cl)cc2C1(O)c1ccccc1 (stereo not drawn) | -96.7*
Fc1ccc(C2Oc3ccc(Cl)cc3C3=C2C(c2ccccc2)n2ncnc2N3)cc1 (stereo not drawn) | -22.6
SMILES | Tg IFNy HTS
O=C(NCCc1csc(-c2ccc(F)cc2)n1)C(=O)Nc1ccccc1Cl | 42.8
O=C(NCCCN1CCCC1=O)C1CCN(Cc2cc3ccccc3n2Cc2cccc(F)c2)CC1 | -2.3
FC(F)(F)c1cccc(NC(=S)Nc2cccc(C(F)(F)F)c2)c1 | 19.3
Cn1cc(N2CC3(CCN(c4ncc(F)cn4)CC3)OCC2=O)cn1 | 0.6
Cc1ccc(C(=O)NCC(=O)NC2CCN(CC3(c4ccc(Cl)cc4)CCC3)CC2)o1 | -27.6
Cn1cc(CN2CCc3ncnc(-c4cccc(F)c4)c3CC2)cn1 | -6.2
Nc1ncnc2nc[nH]c12 | 6.3
O=c1c2cnn(-c3ccccc3)c2cnn1-c1ccccc1 | 96.6
C[C@@H](NC(=O)C[C@H]1C=C[C@H](NS(=O)(=O)c2cccc(F)c2)[C@H](CO)O1)c1ccccc1 | -16.0
Cc1nonc1CN(C)C(=O)c1cn(C/C=C/c2ccccc2)nn1 | 26.2
Cc1oc(-c2ccc(OC(C)C)cc2)nc1Cn1nnc(C(=O)Nc2ccc(F)cc2F)c1C | -109.6*
Cc1nc(C)c(Oc2ccc(Cl)cc2Cl)c(Sc2cccc(C(F)(F)F)c2)n1 | -107.1*
Cc1cc(-c2ccccc2)nc(N2CCC(C(=O)NCc3ccccc3Cl)CC2)n1 | -1.4
O=S(=O)(c1ccc(F)cc1)N1CCCCN2[C@H](CO)[C@@H](c3ccc(-c4cncnc4)cc3)[C@@H]2C1 | -9.3
O=C(c1ccc(-n2nc(C(F)(F)F)c3c2CCCC3)cc1)N1CCN(C2CCCCC2)CC1 | -65.7
CCc1ccc(CNC(=O)Cn2ncc3c(N4CCCCC4)ncnc32)cc1 | 167.9
CC1=C(C(=O)NCCCN2CCCC2)C2(CCN(S(=O)(=O)c3cccs3)CC2)OC1=O | 6.1
CC(C)Cc1cc(CNc2nc(-c3cccnc3)nc3c2CCNC3)no1 | -35.9
COc1cccc(C(=O)N2CCc3nc(N4CCCC4)nc(NC(C)C)c3C2)c1 | -109.9*
c1ccc(C2CCCN(c3ncnc4c3CCNC4)CC2)cc1 (stereo not drawn) | -79.0*
CC(=O)c1ccc2c(c1)[C@@H]1C=CC[C@@H]1[C@H](c1cc3c(cc1Br)OCO3)N2 | -75.3*
COc1cccc(-n2c(=O)c(C(=O)NCc3ccccc3F)c(O)c3cccnc32)c1 | 99.9
CN1CCN(c2cc(C(=O)Nc3ccc(OCc4ccccc4F)cc3)ccn2)CC1 | -76.1*
CCOC(=O)c1ccc(NC(=O)NCC(c2cccnc2)c2c[nH]c3ccccc23)cc1 (stereo not drawn) | 49.6
S=c1[nH]nc(C2CCCCC2)n1-c1ccccc1 | 14.0
SMILES | Tg IFNy HTS
CCc1ccc(NS(=O)(=O)c2cc3c4c(c2)CCN4C(=O)CC3)cc1 | -5.3
CCS(=O)(=O)NC1COCCC12CCN(Cc1cccnc1)CC2 (stereo not drawn) | -22.9
CCOC(=O)c1nc(Nc2ccc(OC)c(Cl)c2)c2ccccc2n1 | -76.9*
Cc1ccc(NC(=O)N(Cc2ccco2)Cc2cc3cc4c(cc3[nH]c2=O)OCCO4)cc1 | -4.8
CCN(Cc1noc(C)n1)C(=O)c1cc(CC(C)C)nn1C | -45.0
O=C(c1cnc2ccccn2c1=O)N1CC(=O)N(C2CCCCC2)CC(OCc2ccccc2)C1 (stereo not drawn) | -46.4
O=C(Sc1ccc(Cl)cc1)c1cnn(-c2ccc(Cl)cc2)c1C(F)(F)F | -94.7*
CCCc1cc(-c2cc(NC3CCNCC3)nc3[nH]ccc23)nc(C)n1 | -80.4*
Cn1ccnc1CN1CCC2(CCCN2Cc2cccc(F)c2)CC1 | -2.8
COc1ccc(C)cc1Nc1nc(-c2nnc(-c3ccccc3)o2)nc2ccccc12 | -51.8
Cc1cc(C)cc(NC(=O)c2c(O)c3ccccc3[nH]c2=O)c1 | 359.4
CC1CCN(S(=O)(=O)c2ccc3c(ccc(=O)n3CC(=O)NCc3ccc(Cl)cc3)c2)CC1 | -64.1
O=C(CCCc1cccs1)N1CCC2(CCCNC2)C1 (stereo not drawn) | -14.1
CC(C)Oc1ccc(C(=O)NCCc2csc(-c3cccc(F)c3)n2)cc1 | 36.3
Cc1oc(C2CCN(C(=O)Cc3ccccc3Cl)CC2)nc1C(=O)N1CCOCC1 | -35.2
O=C(Nc1cnn(-c2ncc(N3CCCCC3)cn2)c1)NC1CCCC1 | 64.4
COc1cccc(-n2c(=O)c(C(=O)Nc3ccccc3Cl)c(O)c3cccnc32)c1 | 65.1
CO[C@@H]1CN(C)C(=O)c2ccc(NC(=O)c3ccc4c(c3)OCO4)cc2OC[C@@H](C)N(Cc2ccc3c(c2)OCO3)C[C@H]1C | -80.1*

Screening results deposited in PubChem BioAssay by Broad Institute.
